Results as given in PMC6212833.
The whole screen tested about 2,000 compounds, of which about 15 (0.8%) showed an effect of 50% or more. Many of the other results were omitted from the sample, so strong results are more common in it than they were. *1 amine or outer side, *2 acyl side, *3 side chain or, on linkers, in order; H or OH if unused. Where a SMILES comes first, the peptide text is derived from it. Bridges are numbered along the chain shown (N, C = ends). X1 = O=C(CCC[*:2])[*:1]

These compounds were tested on Balamuthia mandrillaris (ATCC PRA-291) trophozoites, axenic culture (assay: primary screen, percent inhibition; higher = more effect of the substance). Conditions: 20 µM.
Experimental: Screening of a clinically approved library of compounds, compiled by the Small Molecule Discovery Center (SMDC) at the UCSF, was completed at 20 µM in 0.2% DMSO. All 2,177 drugs in the library were stored as 10 mM stocks dissolved in 100% DMSO (Sigma-Aldrich) at −20°C. B. mandrillaris amoebae were resuspended in axenic medium and distributed into opaque 384-well plates (Corning) at a density of 3,000 amoebae per well using a BioMek NX liquid handler. Negative-control wells were treated with vehicle only (0.2% DMSO in axenic medium), and positive-control wells simulating total destruction of amoebae were seeded with amoeba lysate generated by 3 consecutive freeze-thaw cycles. Following 72 h of incubation, 30 µl of CellTiter Glo reagent (CTG; Promega) was added to each well. The luminescence was measured with a Promega GloMax-Multi+ plate reader at 2, 4, and 8 h after CTG addition. […] The B-score, representing a plate-based statistical approach for correcting row, column, and edge effects, was also calculated for each compound in the library (75).
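Note: 0% = vehicle wells and 100% = lysate wells.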

Compound | % Inhibition
Cc1ncc([N+](=O)[O-])n1CC(C)O (stereo not drawn) | 35.8%
CCNC(=O)CCC/C=C\C[C@@H]1[C@@H](/C=C/[C@@H](O)CCc2ccccc2)[C@H](O)C[C@@H]1O | 22.9%
C[N+]1(C)[C@@H]2C[C@@H](OC(=O)C(O)(c3cccs3)c3cccs3)C[C@H]1[C@@H]1O[C@@H]12 | 11.2%
CC(=O)OCC(=O)[C@@]1(O)CCC2C3CCC4=CC(=O)C=C[C@]4(C)[C@@]3(F)[C@@H](O)C[C@@]21C (stereo partly drawn) | 15.9%
OC[C@H]1O[C@H](O[C@H]2[C@H](O)[C@@H](O)[C@H](O)O[C@@H]2CO)[C@H](O)[C@@H](O)[C@@H]1O | 17.5%
CC(=O)Oc1cc(C(C)C)c(OCCN(C)C)cc1C | 24.8%
Cc1c(NC(C)C)c(=O)n(-c2ccccc2)n1C | -7.04%
C1CCN2C[C@@H]3C[C@H](CN4CCCC[C@@H]34)[C@H]2C1 | -35.5%
CN(C)c1ccc2nc3ccc(=[N+](C)C)cc-3sc2c1 | 35.9%
C[N+]1(C)C2CC(OC(=O)[C@@H](CO)c3ccccc3)CC1C1OC12 (stereo partly drawn) | 15.9%
O=C(O)P(=O)(O)O | 19.1%
CC[C@H](C)[C@@H]1NC(=O)[C@H](Cc2ccc(OC)cc2)NC(=O)CCCSC[C@@H](C(=O)N2CCC[C@H]2C(=O)N[C@@H](CC(C)C)C(=O)NCC(N)=O)NC(=O)[C@H](CC(N)=O)NC(=O)[C@H](CCC(N)=O)NC1=O (Y(Me)IQNCPLG-NH2; linker N-5 via X1) | 9.07%
CCN(CC)CCNc1ccc(CO)c2sc3ccccc3c(=O)c12 | 0.0147%
CN(C)CCC[C@@]1(c2ccc(F)cc2)OCc2cc(C#N)ccc21 [131042-L5] | 29.1%
CC(=O)Nc1ccc(C(=O)O)cc1 | -20%
CO/N=C(\C(=O)NC1C(=O)N2C(C(=O)OCOC(=O)C(C)(C)C)=C(/C=C\c3scnc3C)CSC12)c1csc(N)n1 (stereo not drawn) | -4.68%
Cc1nccn1CC1CCc2c(c3ccccc3n2C)C1=O (stereo not drawn) | 16.2%
c1ccc(-c2ccc(C(c3ccccc3)n3ccnc3)cc2)cc1 (stereo not drawn) | 2.05%
C=CC1=C(C(=O)O)N2C(=O)[C@@H](NC(=O)/C(=N\OCC(=O)O)c3csc(N)n3)[C@H]2SC1 | 6.01%
CCCCc1oc2ccccc2c1C(=O)c1cc(I)c(OCCN(CC)CC)c(I)c1 | 14.9%
Cc1cc2nc3c(=O)[nH]c(=O)nc-3n(C[C@H](O)[C@H](O)[C@H](O)CO)c2cc1C | 14.9%
Cc1cccc(C)c1NC1=NCCCS1 | 8.96%
CC1OC1P(=O)(O)O (stereo not drawn) [131204-L2] | 12.9%
COc1ccc2c(c1)N(C[C@H](C)CN(C)C)c1ccccc1S2 | 2.52%
CO/N=C(/C(=O)NC1C(=O)N2C(C(=O)O)=C(C[N+]3(C)CCCC3)CSC12)c1csc(N)n1 (stereo not drawn) | 21.4%
CC(=O)/N=c1\sc(S(N)(=O)=O)nn1C | 11.1%

Compound | % Inhibition
CO/N=C(\C(=O)N[C@@H]1C(=O)N2C(C(=O)O)=C(CSc3nc(=O)c(=O)[nH]n3C)CS[C@@H]12)c1csc(N)n1 | 13.4%
COc1ccc2cc3[n+](cc2c1OC)CCc1cc2c(cc1-3)OCO2 | 29.8%
CCC(=O)O[C@H]1[C@H](O[C@@H]2[C@@H](C)[C@H](O[C@H]3C[C@@](C)(OC)[C@@H](O)[C@H](C)O3)[C@@H](C)C(=O)O[C@H](CC)[C@@](C)(O)[C@H](O)[C@@H](C)C(=O)[C@H](C)C[C@@]2(C)O)O[C@H](C)C[C@@H]1N(C)C | 4.56%
O=C(O)c1ccccc1-c1c2cc(I)c(=O)c(I)c-2oc2c(I)c(O)c(I)cc12 | 66.4%
CC(=O)S[C@@H]1CC2=CC(=O)CC[C@]2(C)[C@H]2CC[C@@]3(C)[C@@H](CC[C@@]34CCC(=O)O4)C12 (stereo partly drawn) | 28%
CN(C)CCOC(c1ccc(Cl)cc1)c1ccccn1 (stereo not drawn) | 7.85%
CC[C@H]1OC(=O)[C@H](C)[C@@H](O[C@H]2C[C@@](C)(OC)[C@@H](O)[C@H](C)O2)[C@H](C)[C@@H](O[C@@H]2O[C@H](C)C[C@H](N(C)C)[C@H]2O)[C@](C)(O)C[C@@H](C)C(=O)[C@H](C)[C@@H](O)[C@]1(C)O [129937-L7] | 19.9%
CCCCC[C@H](O)/C=C/[C@H]1[C@H](O)CC(=O)[C@@H]1CCCCCCC(=O)O [285959-L6] | -5.58%
O=C(O)CCCCC1CCSS1 (stereo not drawn) | 21.9%
CN1[C@@H]2C[C@@H](OC(=O)[C@H](CO)c3ccccc3)C[C@H]1[C@@H]1O[C@@H]12 | 20.7%
O=C(O)COC(=O)Cc1ccccc1Nc1c(Cl)cccc1Cl | -10.4%
CC1(C)C(C=C(Cl)Cl)C1C(=O)OCc1cccc(Oc2ccccc2)c1 (stereo not drawn) | 13.4%
CN/C(=C\[N+](=O)[O-])NCCSCc1ccc(CN(C)C)o1 | 68.1%
CNCCC[C@]12CC[C@H](c3ccccc31)c1ccccc12 | 23.8%
CCCCCCCCCCCCCCCC[N+](C)(C)C | 56.1%
O=C(O)CCCc1ccc(N(CCCl)CCCl)cc1 | -32.3%
C[C@@H](O)[C@H]1C(=O)N2C(C(=O)O)=C(S[C@@H]3CN[C@H](C(=O)Nc4cccc(C(=O)O)c4)C3)[C@H](C)[C@H]12 | 10.5%
COc1ccc2cc1Oc1ccc(cc1)C[C@H]1c3c(cc4c(c3Oc3cc5c(cc3OC)CCN(C)[C@@H]5C2)OCO4)CCN1C | -18.5%
COCc1c(C(C)C)nc(C(C)C)c(/C=C/[C@@H](O)C[C@@H](O)CC(=O)O)c1-c1ccc(F)cc1 | 66.1%
C/C=C(/C)C(=O)O[C@@H]1[C@H](OC(C)=O)[C@@]2(CO)C(CC1(C)C)C1=CCC3[C@@]4(C)CC[C@H](O[C@@H]5O[C@H](C(=O)O)[C@@H](O[C@@H]6O[C@H](CO)[C@@H](O)[C@H](O)[C@H]6O)[C@H](O)[C@H]5O[C@@H]5O[C@H](CO)[C@@H](O)[C@H](O)[C@H]5O)[C@](C)(CO)C4CC[C@@]3(C)[C@]1(C)C[C@H]2O (stereo partly drawn) | 3.82%
CCN1CCN(C(=O)N[C@@H](C(=O)N[C@@H]2C(=O)N3C(C(=O)O)=C(CSc4nnnn4C)CS[C@H]23)c2ccc(O)cc2)C(=O)C1=O | 19.8%
N=C(NCCCCCCNC(=N)NC(=N)Nc1ccc(Cl)cc1)NC(=N)Nc1ccc(Cl)cc1 | 63.6%
CCC(COC(=O)c1cc(OC)c(OC)c(OC)c1)(c1ccccc1)N(C)C (stereo not drawn) | 17.5%
C[C@H]1CN(C[C@H](Cc2ccccc2)C(=O)NCC(=O)O)CC[C@@]1(C)c1cccc(O)c1 | 13.2%
O=C(O)C[C@H](O)C[C@H](O)/C=C/c1c(C2CC2)nc2ccccc2c1-c1ccc(F)cc1 | 15.5%
